Bioassay records deposited in PubChem by several laboratories.
Only some compounds are listed: those with a hit (about 13% of all), similar ones and a draw of the others.
Lmaj promast – inhibitors of Leishmania major promastigote growth; 200,000 compounds, 9% hits; Leishmania major promastigotes, resazurin fluorescence viability; inhibition, % at 10 µM; in the data active = inhibition above about 50%;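 also: promastigotes grown with compound for 44 hours at 28 °C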
CHOP inhibitor – CHOP inhibition in unfolded protein response. CHO-K1 CHOP-promoter luciferase, tunicamycin-induced, 15-18 h. inhibition, % at 10 µM. 220,000 compounds, 3.8% hits. AID 2732;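 active = compounds that reduced the stress-induced luciferase reporter signal by more than about 70% of percent inhibition, limit read from the data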;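 also: 0% = tunicamycin plus vehicle and 100% = wells without tunicamycin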
RAM network inh – blocks the yeast RAM network; S. cerevisiae dse1pr::URA3 reporter, 5-FOA growth OD615, 2 d; analog-sensitive cbk1-as2 kinase mutant strain; inhibition, % at 50 µM; 190,000 compounds, 1.8% hits;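 active = inhibition above a set limit, 3 SD over mean compound inhibition, cut at about 8.4% in these data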;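 also: 0% = DMSO-only wells with no growth and 100% = 10 µM 1-NA-PP1 full growth; inhibition rescues growth on 5-FOA so higher OD means more RAM inhibition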
WT yeast gro inh – growth inhibition of WT yeast, mitochondrial fusion screen; mitochondrial fusion phenotypic screen, WT strain; inhibition, % at 10 µM; 190,000 compounds, 2.1% hits; in the data active = inhibition above about 58%; tested in S. cerevisiae
CHOP confirm – confirmation of CHOP induction inhibitors. shares compounds with CHOP inhibitor. CHO-CHOP promoter luciferase reporter, tunicamycin-induced, luminescence. inhibition, % at 10 µM. 2,100 compounds, 45% hits;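 active = mean of three repeat readings of reporter signal inhibition above a set limit, cut at about 70% in these data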;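 also: 0% = tunicamycin plus vehicle and 100% = wells lacking tunicamycin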
* = called active by the depositor; . = no result shown.

SMILES | Lmaj promast | CHOP inhibitor | RAM network inh | WT yeast gro inh | CHOP confirm
CN(C)c1nc(OCCNC(=O)COc2ccc(Cl)cc2Cl)nc(N2CCOCC2)n1 | 5.9 | 41.0 | 2.2 | -8.4 | .
CC(=O)C1=C(S(=O)(=O)c2ccc(C)cc2)CS(=O)(=O)C1 | 4.6 | 98.1* | -0.1 | 3.1 | 71.3*
CC(C)(C)c1nnc(N/N=C/c2cc(Br)ccc2O)n(N)c1=O | 98.1* | 106.5* | -0.4 | 16.3 | 117.5*
N#C/C(=C/c1ccc(N2CCCCCC2)o1)c1cccc(F)c1 | 20.2 | 104.0* | 7.3 | 2.2 | 27.5
CCc1ccc(S(=O)(=O)/N=C2/C=C(Sc3ncn[nH]3)C(=O)c3ccccc32)cc1 | 99.6* | 108.1* | 6.0 | 36.5 | -141.2
O=C(c1ccc(S(=O)(=O)Nc2ccc(F)cc2)cc1)N1CCN(C(=O)c2ccco2)CC1 | -4.8 | 13.4 | 2.6 | 4.5 | .
CC1=CC(C)(C)n2c(O)c(N=N)c3c(C)c(C)cc1c32 | . | 97.6* | . | . | 10.0
C=CCNC(=O)c1c(Br)cnn1-c1ccc(C)cc1 | 5.7 | -48.4 | -0.8 | 11.3 | .
CC1CCCC(NC(=O)COC(=O)/C=C/c2ccc3c(c2)OCO3)C1C (stereo unspecified) | -3.4 | 97.9* | 4.3 | 9.6 | 96.0*
Cc1nn(-c2ccccc2)c2nc3c(cc12)C(=O)CCC3 | -0.3 | 37.5 | 1.9 | 0.3 | .
CC(C)Cn1c(N)c(C(=O)COC(=O)c2cnc(Cl)c(Cl)c2)c(=O)n(C)c1=O | 6.1 | 30.4 | 0.7 | 2.1 | .
CCN(CC)CCOc1ccc(/C(=C(/Cl)c2ccccc2)c2ccccc2)cc1 | 100.4* | 98.6* | -2.2 | 97.6* | 7.3
CN(CCCC[C@H](CNCc1ccc(-c2ccccc2)cc1)N1C[C@H](c2ccccc2)N(CCc2ccc(Cl)c(Cl)c2)C(=O)C1=O)Cc1ccc(-c2ccccc2)cc1 | . | 106.9* | . | . | 111.8*
COc1ccc(C(=O)NC(=S)NNC(=O)Cc2cccs2)cc1 | 8.1 | 31.8 | 3.8 | 5.0 | .
Cc1cc2c3c(c1)C(C)(c1ccccc1)CC(C)(C)N3C(=O)C21C(C#N)=C(N)OC2=C1C(=O)CC(C)(C)C2 (stereo unspecified) | 50.6* | 107.2* | 5.0 | 28.2 | 97.2*
COC(=O)CN1C(=S)N(Cc2ccccc2)C(=O)C1CC(=O)Nc1ccc(Br)cc1 (stereo unspecified) | 88.3* | 102.1* | 5.9 | 18.2 | 97.8*
Nc1ccc2c(c1)C(=O)C(=O)c1ccccc1-2 | 100.0* | . | 1.5 | 97.4* | 139.7*
CCc1nnc(NC(=O)CSc2ccc(-c3nc4ccc(C)cc4[nH]3)cn2)s1 | 2.9 | 99.6* | 2.0 | 4.7 | 1.3
Cc1cc(Br)c2c(c1)/C(=C/C(=O)c1cccs1)C(=O)N2 | 100.3* | 99.0* | 1.7 | 49.3 | 80.2*
CCc1ccc(C2=C/C(=C/c3cccnc3)C(=O)O2)cc1 | 29.7 | 103.2* | -1.0 | 10.5 | -59.2
Cc1ccc(C(=O)Nn2cnnc2)cc1S(=O)(=O)N1CCOCC1 | . | 8.2 | . | . | .
Cc1cccc(C(=O)O/N=C(\N)c2ccc(Br)cc2)c1 | -1.0 | -3.3 | 3.6 | 11.3 | .
COc1ccc(OC)c(NC(=O)CC(NC(C)=O)c2ccccc2)c1 (stereo unspecified) | -2.7 | 1.5 | 0.5 | -8.3 | .
CCN(CC)S(=O)(=O)c1cccc(NC(=O)COC(=O)CCC(=O)c2ccc(F)cc2)c1 | -5.2 | 6.6 | 6.7 | 7.8 | .
CCn1cc(Cl)c(C(=O)N2N=C(c3ccc4ccccc4c3)CC2c2ccccc2O)n1 (stereo unspecified) | 72.8* | 96.7* | 4.4 | -18.9 | 61.3
SMILES | Lmaj promast | CHOP inhibitor | RAM network inh | WT yeast gro inh | CHOP confirm
O=C(N/N=C/c1ccccn1)c1cc(-c2ccc3ccccc3c2)n[nH]1 | 84.1* | 103.0* | 2.9 | -3.3 | 114.5*
Cc1ccc(C(=O)Oc2oc(-c3ccco3)nc2C=Nc2ccccc2)cc1 | -2.2 | 102.2* | 2.1 | 0.9 | -24.2
CCOc1ccccc1NC(=O)CCNC(=O)c1ccc(Cl)cc1 | 11.0 | 14.0 | 1.5 | -8.1 | .
CC(C)(CN1CCN(Cc2ccccc2)CC1)NS(=O)(=O)c1ccc(Cl)cc1 | . | 0.4 | . | . | .
CCOc1ccc(OCc2ccc(C(=O)N3N=C(C(F)F)CC3(O)C(F)F)o2)cc1 (stereo unspecified) | -7.6 | 98.8* | 2.0 | -8.6 | -10.6
NC(=O)c1nnsc1Sc1c(C(N)=O)nnn1-c1cccc(N)c1 | -1.6 | 2.6 | 3.1 | -2.3 | .
CC(C)(C)c1ccc(C(=O)NC(=S)NNC(=O)c2cccs2)cc1 | 24.5 | 107.4* | 1.2 | 77.3* | 133.7*
Cc1cc(NC(=O)Cn2cc([N+](=O)[O-])cn2)no1 | -3.4 | 6.9 | 0.6 | -15.3 | .
COc1ccc(/C=N/n2c(N)nc(-c3ccccc3)c2-c2ccccc2)cc1 | 56.6* | 104.4* | 2.5 | 21.1 | 51.8
CC(=O)C(/C=N/c1ncc(C(F)(F)F)cc1Cl)=C(\C)O | -2.0 | 18.6 | 3.1 | -10.4 | .
CCn1cc(CN2CCc3c([nH]c4ccccc34)C2c2cccc(OC)c2)c(C)n1 (stereo unspecified) | 29.4 | -9.9 | 0.3 | 9.4 | .
COc1ccc(-c2cc(C3CCN(Cc4cccc(C(F)(F)F)c4)CC3)[nH]n2)cc1 | 67.6* | 105.9* | -0.8 | 46.1 | 103.6*
Cc1cccc(CN2CCN(C(=S)Nc3ccccc3)CC2)c1 | -4.8 | 2.4 | 1.5 | 8.3 | .
COc1ccc(S(=O)(=O)NCc2ccc(C(=O)NCc3cccnc3)cc2)cc1 | -8.2 | -0.8 | 1.8 | -11.3 | .
CC1=C(CO)C(=O)OC([C@@H](C)C2CC[C@H]3C4C[C@H]5O[C@]56[C@@H](O)C=CC(=O)[C@]6(C)C4CC[C@]23C)C1 (stereo partly specified) | . | 106.8* | . | . | 106.4*
COCCn1nnnc1C(C(C)C)N(Cc1ccccc1)Cc1cc2cc(OC)ccc2[nH]c1=O (stereo unspecified) | 12.6 | 44.4 | 1.3 | 25.7 | .
COc1ccccc1-n1ccnc1SCC(=O)NCc1ccco1 | -2.7 | 1.6 | -0.3 | -13.4 | .
CC1(C)CC(=O)c2c(nc3ccccc3c2N)C1 | 46.6 | 1.0 | -0.1 | -3.3 | .
CC(C)(C)C(=O)NC1(C(F)(F)F)NC(=O)N(c2ccccc2F)C1=O (stereo unspecified) | . | -0.8 | . | . | .
COc1ccc2[nH]c(=O)c(CN(C3CCCCC3)C(c3nnnn3Cc3ccco3)C(C)C)cc2c1 (stereo unspecified) | 65.4* | 101.7* | 1.5 | 2.7 | 52.3
COc1ccccc1NC(=O)c1c(Nc2ccccc2C)sc(C(=O)Nc2cccc(Cl)c2)c1N | 18.8 | 100.0* | 3.5 | 2.4 | 131.0*
Cc1ccc(S(=O)(=O)NC(=O)N(C)C2CCCCC2)cc1 | . | 12.6 | . | . | .
Cc1ccc(Nc2nc(N)c([N+](=O)[O-])c(NCc3ccccc3)n2)cc1 | . | 103.8* | . | . | 35.1
COc1ccc2oc(=O)c(C(=O)Nc3ccccc3O)cc2c1 | . | 101.0* | . | . | 21.4
Oc1cccc(-c2nc3c4c(ncn3n2)-c2ccccc2CC42CCCC2)c1 | 49.0 | 99.5* | 7.2 | -8.3 | 82.6*
SMILES | Lmaj promast | CHOP inhibitor | RAM network inh | WT yeast gro inh | CHOP confirm
CC(=O)SC(C[N+](=O)[O-])c1cn(C(C)=O)c2ccccc12 (stereo unspecified) | 18.0 | 106.0* | -1.2 | 18.5 | -59.7
COc1ccc(OC)c(NC(=O)c2cnc(Nc3ccccc3OC)c3ccccc23)c1 | 5.9 | -9.5 | 0.4 | 6.7 | .
C=CCN(CC=C)S(=O)(=O)c1ccc(NC(=S)NC(=O)c2ccco2)cc1 | 1.3 | 27.8 | 3.5 | 2.9 | .
COc1cc(/C=C2\CC/C(=C\c3cc(OC)c(O)c(OC)c3)C2=O)cc(OC)c1O | 57.8* | 100.8* | 2.4 | -8.8 | 100.8*
Cc1oc(=O)c(NC(=O)c2ccc(Cl)cc2)cc1C(=O)c1ccccc1 | 3.7 | 106.3* | 3.7 | 11.3 | 23.3
CCOC(=O)c1[nH]c2ccc(OC)cc2c1NC(=O)/C=C/c1ccc2c(c1)OCO2 | 42.4 | 102.0* | 1.9 | 16.9 | -16.9
